Source: PubChem (National Center for Advancing Translational Sciences (NCATS))
KB-V1 MDR tox – KB-V1 MDR subline cytotoxicity; KB-V1 MDR cells viability, CellTiter-Glo, 72 h; Potency, µM (top dose mostly 46.1 µM), most hits filed as cytotoxic; 400,000 tested, 3.4% active; also: nearly all actives have a fitted effect of over 60% in size
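Cytotoxicity toward P-gp-expressing KB-V1 cells was determined as loss of CellTiter-Glo luminescence after 72 h at 37 degrees C. Compounds were tested in quantitative HTS format across a concentration range, with curves fitted to normalized data.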
Giardia kill – kills Giardia lamblia. Giardia lamblia trophozoite viability. activity change, % at 7.66 µM, hits read low. 340,000 tested, 0.15% active. AID 540267; in the data active = activity change below about -80%; inconclusive = between about -30% and that limit;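 also: parasites exposed to compound for two days anaerobically before the ATP read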
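Killing of trophozoites was scored by loss of ATP luminescence after a 48 hrs anaerobic exposure to compounds at 37 deg C, using 100 cells per well.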
SW480 rerep – inducers of DNA re-replication in SW480 colon cancer cells; Potency, µM (doses to about 46.1 µM), usual class: activators; AID 624297; 340,000 tested, 1.8% active; SW480 DNA re-replication, Hoechst DNA content imaging, 48 h; also: nearly all actives have a fitted effect of over 55% in size
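SW480 cells exposed to compounds for 48 hr at 37 C, 5% CO2, then Hoechst-stained 40 min. Nuclear DNA content imaged by fluorescence scanning (405 nm excitation, 500-530 nm emission); re-replication scored as increased high-intensity nuclei.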
KB-3-1 tox – KB-3-1 parental cell cytotoxicity | KB-3-1 viability, CellTiter-Glo ATP luminescence, 72 h | Potency, µM (highest dose often 46.1 µM), hits mostly cytotoxic | 400,000 tested, 1.4% active; also: nearly all actives have a fitted effect of over 60% in size
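72 h, 37 °C compound treatment of KB-3-1 parental cells; CellTiter-Glo added, 10 min, luminescence read. Data corrected against DMSO-only plates and normalized before curve fitting.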
S-ASM inh – blocks human secretory acid sphingomyelinase. P17405. placental ASM, HMU-PC fluorogenic substrate, 60 min. Potency, µM (top dose mostly 57.5 µM), actives largely listed as inhibitors. 340,000 tested, 0.006% active. AID 504937
Target sequence (P17405 47-631 limits assumed): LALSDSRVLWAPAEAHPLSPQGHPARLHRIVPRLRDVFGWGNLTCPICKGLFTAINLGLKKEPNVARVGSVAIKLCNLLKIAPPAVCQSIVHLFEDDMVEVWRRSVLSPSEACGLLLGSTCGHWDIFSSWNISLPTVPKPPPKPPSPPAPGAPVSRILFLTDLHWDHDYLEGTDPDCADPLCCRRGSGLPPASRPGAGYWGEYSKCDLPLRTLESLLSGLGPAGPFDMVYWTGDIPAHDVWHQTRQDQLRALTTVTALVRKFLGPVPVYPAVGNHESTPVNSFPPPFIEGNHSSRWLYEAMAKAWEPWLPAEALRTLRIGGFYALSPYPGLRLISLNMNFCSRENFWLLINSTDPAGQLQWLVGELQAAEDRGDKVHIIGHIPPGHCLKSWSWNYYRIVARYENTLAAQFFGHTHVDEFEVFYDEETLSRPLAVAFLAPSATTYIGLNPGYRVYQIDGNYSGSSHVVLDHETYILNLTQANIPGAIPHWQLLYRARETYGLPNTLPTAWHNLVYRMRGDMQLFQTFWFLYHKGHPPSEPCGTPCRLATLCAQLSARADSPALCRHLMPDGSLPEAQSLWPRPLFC
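Steps: dispense placental human ASM, pin compound, wait 10 min at room temperature, add HMU-PC0 substrate at 9 uM final, incubate 60 min at 37 °C, add stop solution raising pH to 10, read fluorescence.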
MCF10A rereplic – DNA re-replication induction in MCF 10a cells; Potency, µM (top dose mostly 46.1 µM), hits mostly activators; MCF 10A DNA re-replication, Hoechst nuclear intensity, 48 h; 350,000 tested, 2.9% active; AID 624296; also: nearly all actives have a fitted effect of over 50% in size
Hits are given with their value; . = inactive; ? = inconclusive; / = not tested or not shown. Only some compounds are listed: those with a hit (about 6.9% of all), similar ones and a draw of the others. Unless noted, calls follow the shape of the dose curve; as a rule, active = well fitted curve in the direction sought with a large enough effect; inconclusive = small, poorly fitted or top-dose-only effect, or another doubt; inactive = no such curve, though single readings can be large; an effect the other way counts as inactive or inconclusive.

SMILES	KB-V1 MDR tox	Giardia kill	SW480 rerep	KB-3-1 tox	S-ASM inh	MCF10A rereplic
CCN(CC)CCCNc1nc2ccccc2c2[nH]c3ccc(OC)cc3c12	16µM	-84	?	?	.	.
COc1ccc(C(=O)NCCNc2nc3c(C)cccc3cc2C#N)cc1	.	.	.	.	.	18µM
Cc1cnc(Nc2nc3ccccc3o2)nc1C(=O)Nc1cccc(C(F)(F)F)c1	15µM	.	?	16µM	.	?
CCOC(=O)[C@]12CCCC=C1N(CCC1=CCCCC1)C(=O)[C@H](CC(=O)NCCC(C)C)C2	?	/	/	.	/	/
CCOC(=O)c1ccccc1NC(=O)CSc1nnc(CC)n2c1cc1occc12	.	/	/	.	/	/
COC(=O)[C@]12CCCCC=C1N(Cc1cccc3ccccc13)C(=O)[C@H](CC(=O)NCc1ccc(OC)c(OC)c1)C2	?	/	/	5.8µM	/	/
COc1ccccc1-c1c(C(F)(F)F)oc2cc(OC(=O)c3ccccc3[N+](=O)[O-])ccc2c1=O	.	.	.	.	.	?
COc1ccc(-c2csc(NC(=S)NC(=O)c3ccc4ccccc4c3)n2)cc1OC	?	.	14.6µM	?	.	?
COc1cc(OC)c(NS(=O)(=O)c2cc(-c3cnc(C4CC4)o3)ccc2C)cc1Cl	.	/	/	.	/	/
CCN1C(=O)[C@@H]2[C@H](C1=O)[C@@H]1C[C@H]3C(=O)N(CC)C(=O)[C@H]3[C@@H]3C1=C(C(=O)N1C(=O)OC(=NCC4CC4)[C@]31C)[C@@H]2C	?	.	.	.	.	.
CC(C)CC(=O)NC(Nc1ccccc1F)C(Cl)(Cl)Cl (configuration not stated)	?	.	.	?	.	.
CC(=O)N=c1c(C#N)cc2c(=O)n3ccccc3nc2n1CCCOC(C)C	.	.	16.4µM	.	.	?
O=C(CCOc1ccccc1)N(Cc1cccnc1)c1nc2c(Cl)cccc2s1	.	/	/	.	/	/
COc1ccc(OC)c(NC(=O)Cn2cnc3onc(-c4ccc(Cl)cc4)c3c2=O)c1	.	/	/	?	/	/
Cc1ccc2c(c1)C(=O)C(=O)N2CC1COc2ccccc2O1 (configuration not stated)	21µM	.	23µM	?	.	?
C=C(C(=O)c1ccccc1)C(C)C(=C)C(=O)c1ccccc1	3.26µM	.	7.31µM	?	.	2.91µM
N#Cc1ccc(/C=C/C(=O)c2cccnc2)cc1	?	.	.	.	.	7.3µM
COc1cc(OC)cc(C(=O)N[C@H](C(=O)N2CCc3ccccc32)C(C)C)c1	?	.	?	.	.	?
COc1cc2nc(NCCCN3CCN(C)CC3)n3nc(-c4ccccc4)nc3c2cc1OC	?	.	?	?	.	13µM
CC1=NN(c2ccc(Br)cc2)C(=O)/C1=C/c1ccc(-c2ccccc2C(=O)O)o1	.	.	.	.	.	23µM
O=C(CCS(=O)(=O)c1cccc2nonc12)N1CCOCC1	.	.	.	.	.	.
CCCNC(=O)c1c(O)c2cccc3c2n(c1=O)CCC3	.	.	.	.	.	.
CCn1c(Cn2nnc(-c3ccccc3)n2)nnc1SCc1ccc(Cl)c(Cl)c1	23µM	.	.	?	.	?
Cc1nnc(NC(=O)c2sc3ccccc3c2Cl)s1	.	-84	.	.	.	.
O=[N+]([O-])c1ccc(CS(=O)c2ccccc2)cc1 (configuration not stated)	?	.	.	.	.	.
SMILES	KB-V1 MDR tox	Giardia kill	SW480 rerep	KB-3-1 tox	S-ASM inh	MCF10A rereplic
COc1cc(-c2ccno2)ccc1S(=O)(=O)N1CCN(c2cccc(Cl)c2)CC1	.	/	/	.	/	/
COC(=O)c1c(NC(=O)/C=C/C(=O)O)sc(C)c1-c1ccc(C(C)C)cc1	?	.	15µM	21µM	.	3.3µM
CN(C)S(=O)(=O)c1cccc(NC(=O)COc2ccccc2C(=O)NCc2ccccc2)c1	10µM	.	.	?	.	.
COc1ccccc1N1CCN(c2ncnc3c2oc2ccccc23)CC1	6.5µM	.	21µM	5.8µM	.	3.3µM
COC(=O)C1[C@H]2SC(C)(C)C(C(=O)OC)N2C(=O)N1Cc1ccccc1 (some centres not stated)	.	/	/	.	/	/
Cc1cccc(NC(=O)Cn2ncc3c4ccccc4n(Cc4ccccc4)c3c2=O)c1C	?	/	/	.	/	/
O=C(C1CCN(Cc2ccc(Cl)cc2)CC1)N1CCN(C(c2ccccc2)c2ccccc2)CC1	?	.	?	21µM	.	?
CC(C)Oc1ccc(CN2CCc3nc(Nc4ccc5c(c4)OCCO5)ncc3C2)cc1	.	/	/	.	/	/
Nc1cc(S(=O)(=O)Nc2ccc(Cl)cc2)ccc1N1CCOCC1	?	.	.	23µM	.	?
CCc1ccc(NC(=O)CSc2ccc(-c3ccccn3)nn2)cc1	.	.	.	?	.	12µM
CCOC(=O)c1ccccc1NC(=O)Cn1cnc2c(cnn2-c2ccccc2)c1=O	.	.	.	.	.	.
CC1(C)Cc2cccc(OCC(=O)NCCc3ccccc3)c2O1	?	.	.	.	.	.
O=C(Cn1ncc(Cl)c(Cl)c1=O)N1CCc2ccccc21	?	.	.	?	.	10µM
Cc1cc(C(=O)COC(=O)c2ccccc2O)c(C)n1Cc1cccs1	?	?	.	.	.	.
CCn1c(SCC(O)c2ccccc2)nnc1-c1ccccc1 (configuration not stated)	.	.	.	.	.	.
COc1nc(N)c(C#N)c(-c2ccc(N(C)CCC#N)cc2)c1C#N	?	.	.	.	.	18µM
CC(=O)Oc1ccccc1C(=O)Nc1ccccc1	.	.	.	.	.	?
Cc1cc(NC(=O)/C=C/c2cccc(Cl)c2)n(-c2nc3ccccc3[nH]2)n1	?	.	?	?	.	21µM
Cc1ccc(-c2cc(C(=O)N(Cc3ccc(C(C)(C)C)cc3)Cc3ccco3)no2)cc1	.	/	/	.	/	/
CC1=C(C(=O)N2CCOCC2)CC(CC(=O)NC2CC2)C(=O)N1CCC1=CCCCC1 (configuration not stated)	.	/	/	.	/	/
Cc1ccc(C(=O)NCCc2csc(-c3cccc(F)c3)n2)cc1C	.	/	/	.	/	/
Cc1oc(-c2ccccc2Cl)nc1CN1CCCC1c1ccc(F)cc1 (configuration not stated)	?	.	.	.	.	.
COc1cc(/C=C/C(=O)N2C(=O)c3cccc(N)c3C2=O)cc(OC)c1OC	.	.	?	.	.	9.2µM
O=S(Cc1ccc(Br)cc1)Cc1nnc(SCc2c(F)cccc2Cl)n1-c1ccccc1 (configuration not stated)	2.3µM	.	.	?	.	?
Oc1ccc(C2=NN(c3ccccc3)C(c3ccc(F)cc3)C2)cc1 (configuration not stated)	.	.	23.1µM	.	.	5.8µM
O=C(O)[C@H]1C[C@@H](CP(=O)(O)O)CCN1	/	.	.	/	/	.
